Data: PubChem BioAssay AID1347041 (National Center for Advancing Translational Sciences (NCATS), 2019)
The campaign covered roughly 480,000 compounds. About 740 (0.15%) were called active. The full list was thinned out, with actives kept by preference. Values without a mark were called inactive. No stated cut-off is given here; in the data, active means activity change below about -30%; inconclusive means mostly about -25% to -30%; inactive means weaker than that.

Target: L-lactate dehydrogenase A chain (Homo sapiens) (UniProt P00338)
Assay: qHTS assay for inhibitors of human lactate dehydrogenase; further: values are at about 110 or 230 µM
Settings: purified LDHA, NADH/diaphorase-resazurin fluorescence; hits give low values
Excerpt: LDH is a key glycolytic enzyme that catalyzes the final step in the glycolytic pathway, reducing pyruvate to lactate and regenerating NAD+ equivalents necessary for continued glycolysis. LDHA has been linked to the carcinogenesis and malignancy in numerous forms of cancers and many other diseases. Consequently, both pharma and academia have invested in significant research efforts to identify small molecule therapeutics. Such attempts have been stalled or abandoned due to limited success in discovering potent and drug-like inhibitors that can be utilized to validate LDHA in vivo as a drug target, a necessary step toward advancing such a molecule towards the clinic Towards this goal we designed and performed a quantitative high-throughput screening (qHTS) campaign to discover novel compounds that are potent inhibitors of LDHA enzyme activity and cancer cell line growth.
The assay was optimized to 1536-well plates. Briefly, 3 µL of human lactate dehydrogenase 5 (#A38558H, Meridian Life Science, Inc., Memphis, TN) in LDH assay buffer (200 mM Tris HCl pH 7.4, 100 microM EDTA and 0.01% Tween-20) was added to a black solid bottom 1536-well assay plate (Greiner Bio-One) using a BioRAPTR FRD dispenser (Beckman Coulter, Brea, CA). A 1536-well pintool dispenser outfitted with 20 nL pins (Wako Automation, San Diego, CA) was used to transfer 23 nL of DMSO-solubilized compound (both library and vehicle controls) to each 1536-well assay plate. Following compound transfer, 1 µL of substrate solution containing NADH and sodium pyruvate (Sigma-Aldrich, St. Louis, MO) in LDH assay buffer was dispensed via BioRAPTR FRD to initiate the reaction. Final concentrations in the 4 microL reaction volume were 2 nM LDHA enzyme, 0.06 mM NADH and 0.2 mM sodium pyruvate. Following a 5 minute incubation period at room temperature, 1 µL of detection reagent (C. kluyveri diaphorase (Sigma-Aldrich) and resazurin sodium salt (Sigma-Aldrich) in LDH assay buffer) was added to a total volume of 5 µL. Final concentrations of detection reagents were 0.133 mg/mL diaphorase and 37 µM resazurin. Plates were immediately transferred to a ViewLux microplate imager (PerkinElmer, Waltham, MA), and any resulting resorufin fluorescence was measured (ex540, em590 nm) at 0 and 20 minutes. Fluorescence was normalized using enzyme-free and DMSO-treated control wells on each plate.

Row | SMILES | activity change
1 | N/C(=N\N=C\c1ccco1)N[N+](=O)[O-] | 6.01%
2 | COc1cc(-c2c(C#N)c(N)nc3c2c(=O)nc2sccn23)ccc1OCc1ccccc1C | 6.76%
3 | Cc1ccc(C2(O)CC(C)N(C)CC2C)c(C)c1 (stereo not given) | 1.58%
4 | Cc1[nH]nc2c1C(c1ccc(C(=O)O)cc1)SCC(=O)N2 (stereo not given) | 4.1%
5 | ClCc1cccnc1 | -7.12%
6 | O=C(O)COc1ccccc1/C=C1\C(=O)NC(=O)N(CCC2=CCCCC2)C1=O | -34.5% (active)
7 | COC(=O)C(O)(c1ccc(N(C)C(=O)O/N=C(/C)Cl)cc1)C(F)(F)F (stereo not given) | 1.08%
8 | C=CCN1C(=O)NC(=O)/C(=C/c2ccc(OCC(=O)Nc3ccc(C)cc3)cc2)C1=O | -1.94%
9 | C[N+]12CN3CN(CN(C3)C1)C2 | -52.1% (active)
10 | Cc1nc(CN2CCNCC2)cs1 | 0.726%
11 | O=C(COc1ccc2c(=O)c(-c3ccccc3)coc2c1)N1CCN(CCO)CC1 | 3.12%
12 | CCN1CCN(C(=O)COc2ccc3c(=O)c(Oc4ccccc4)c(C)oc3c2)CC1 | -13.1%
13 | Cc1c(-c2ccc(Br)cc2)c(=O)oc2ccc(OC(=O)N(C)C)cc12 | 8.34%
14 | CCOC(=O)C1=C(N)OC(C)=C(C(=O)OC(C)C)C12C(=O)Nc1ccc(Br)cc12 (stereo not given) | 12.9%
15 | COc1ccccc1N=C1SCCCN1C | -34.1% (active)
